Source: PubChem BioAssay (NCATS)
Several values for one entry are separate records, joined by “and”; a condition that tells them apart may be missing. Equal values may be shown once. Inconclusive results are not listed. Activity calls are given as the source filed them. Unless noted, calls follow the shape of the dose curve; as a rule, active = well fitted curve in the direction sought with a large enough effect; inconclusive = small, poorly fitted or top-dose-only effect, or another doubt; inactive = no such curve, though single readings can be large; an effect the other way counts as inactive or inconclusive.

Columns and labels:
[1] = qHTS assay for small molecule agonists of the antioxidant response element (ARE) signaling pathway (AID 651741; active = well fitted activation curve with a large enough effect in the signal ratio; the % refers to the signal ratio; also: % of control where 0% means no effect)
Method in brief: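 Agonist activity is measured as ARE-driven beta-lactamase expression in a stable HepG2 reporter line, using 16 h compound treatment at 37 C and a FRET substrate fluorescence readout after 2 h.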

[2] = qHTS assay for small molecule disruptors of the mitochondrial membrane potential - 1 hr assay (AID 651754; calls by dose curve; also: % is scaled to controls: 0 for no effect and ±100 for the full control effect; nearly all actives have a fitted effect of over 35% in size)
Method in brief: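 In this qHTS format, a 1 hr compound treatment of HepG2 cells precedes Mito-MPS staining, and membrane potential is judged from aggregate (red) against monomer (green) fluorescence intensity.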

[3] = qHTS assay for small molecule disruptors of the mitochondrial membrane potential - 5 hr assay (AID 651755; calls by dose curve; also: % is scaled to controls: 0 for no effect and ±100 for the full control effect; nearly all actives have a fitted effect of over 40% in size)
Method in brief: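 Membrane-potential dye readout: red aggregate (540 ex/590 em) versus green monomer (490 ex/535 em) fluorescence after 30 min dye loading, following 5 hr compound exposure at 37C of overnight-plated HepG2 cells.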

[4] = molecular target: Tumor necrosis factor (Homo sapiens) (UniProt P01375); assay: qHTS assay to identify small molecules that stimulate Tumor Necrosis Factor-alpha (TNF-alpha) secretion (AID 651757; active = well fitted curve in the direction sought with a large enough effect in the signal ratio; the % refers to the signal ratio; also: 0% is about no effect)
Tumor necrosis factor (Homo sapiens), sequence (P01375 whole entry, looked up): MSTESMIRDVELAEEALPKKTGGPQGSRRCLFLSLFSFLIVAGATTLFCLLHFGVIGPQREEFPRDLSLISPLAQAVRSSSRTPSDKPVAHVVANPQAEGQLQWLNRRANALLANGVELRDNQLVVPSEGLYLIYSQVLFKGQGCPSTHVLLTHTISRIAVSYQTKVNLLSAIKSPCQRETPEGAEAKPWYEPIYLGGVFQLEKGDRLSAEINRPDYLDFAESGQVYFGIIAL
Method in brief: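 Using 3000 THP-1 cells per well, compounds and controls were applied for 17 hrs at 37 C. Detection followed with two labeled anti-TNF-alpha antibodies (cryptate donor, XL665 acceptor) for 3 hr at room temperature, measured by TR-FRET.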

[5] = qHTS assay for environmental chemicals that activate the Aryl hydrocarbon Receptor (AhR) signaling pathway (AID 651777); conditions: 1A2-DRE human hepatoma cells, luciferase, 24 h; activation: hits give high values; also: % of control where 0% means no effect; nearly all actives have a fitted effect of over 15% in size
Method in brief: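 Reporter gene assay: hepatoma cells with DRE/CYP1A2-luciferase, 24 hr compound incubation at 37 C, 5% CO2, luminescence after One-Glo (30 min, RT).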

[6] = molecular target: Peroxisome proliferator-activated receptor alpha (Homo sapiens) (UniProt Q07869); assay: qHTS assay for small molecule agonists of the peroxisome proliferator-activated receptor alpha (PPARalpha) signaling pathway (AID 651778); conditions: PathHunter PPARalpha complementation, chemiluminescence, 6 h; max response: hits give high values; also: % of control where 0% means no effect
Peroxisome proliferator-activated receptor alpha (Homo sapiens), sequence (Q07869 whole entry, looked up): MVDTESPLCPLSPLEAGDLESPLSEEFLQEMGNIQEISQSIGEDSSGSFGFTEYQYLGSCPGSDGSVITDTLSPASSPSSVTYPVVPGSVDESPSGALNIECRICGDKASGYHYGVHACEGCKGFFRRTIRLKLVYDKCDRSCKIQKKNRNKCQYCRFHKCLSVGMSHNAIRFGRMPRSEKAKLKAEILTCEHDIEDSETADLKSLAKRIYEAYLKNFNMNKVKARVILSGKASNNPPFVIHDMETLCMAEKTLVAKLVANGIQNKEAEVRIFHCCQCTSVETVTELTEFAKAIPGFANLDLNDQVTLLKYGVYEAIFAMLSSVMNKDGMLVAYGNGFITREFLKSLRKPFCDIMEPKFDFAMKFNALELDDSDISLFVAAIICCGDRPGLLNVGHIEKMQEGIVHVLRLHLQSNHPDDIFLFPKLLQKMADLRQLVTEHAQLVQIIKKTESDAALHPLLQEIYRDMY
Method in brief: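 Chemiluminescence from complemented enzyme reported PPARalpha activation in cells after 6 hr of compound treatment at 37 C. The detection reagent was incubated for 60 min at room temperature, and compounds were scored as agonists.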

[7] = molecular target: Nuclear receptor ROR-gamma (Homo sapiens) (UniProt P51449); assay: qHTS assay for small molecule antagonists of the retinoid-related orphan receptor gamma (ROR-gamma) signaling pathway (AID 651802);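 also: CHO cells with doxycycline-induced ROR-gamma expression; luciferase reporter luminescence driven by ROR response element; series mostly up to about 92 µM; % is scaled to controls: 0 for no effect and ±100 for the full control effect; nearly all actives have a fitted effect of over 60% in size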
Nuclear receptor ROR-gamma (Homo sapiens), sequence (P51449 whole entry, looked up): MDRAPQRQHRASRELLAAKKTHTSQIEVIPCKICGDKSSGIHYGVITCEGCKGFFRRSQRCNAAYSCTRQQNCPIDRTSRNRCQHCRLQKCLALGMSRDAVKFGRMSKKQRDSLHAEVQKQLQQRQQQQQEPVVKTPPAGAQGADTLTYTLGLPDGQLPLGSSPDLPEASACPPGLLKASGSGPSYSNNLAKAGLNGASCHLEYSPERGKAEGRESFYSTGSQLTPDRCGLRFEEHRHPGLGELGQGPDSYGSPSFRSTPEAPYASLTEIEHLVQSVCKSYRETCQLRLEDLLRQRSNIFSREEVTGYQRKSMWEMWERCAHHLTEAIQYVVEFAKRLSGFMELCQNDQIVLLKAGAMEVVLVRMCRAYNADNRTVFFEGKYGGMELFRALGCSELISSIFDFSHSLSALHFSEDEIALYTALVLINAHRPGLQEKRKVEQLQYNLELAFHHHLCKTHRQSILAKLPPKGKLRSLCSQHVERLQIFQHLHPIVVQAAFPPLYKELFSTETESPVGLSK
Method in brief: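 Doxycycline-induced reporter activity in engineered CHO cells (TET-inducible ROR, RORE-LUC) was measured by luminescence after 16hr compound exposure at 37C.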

[8] = qHTS assay for small molecule agonists of the antioxidant response element (ARE) signaling pathway measured by Nrf2-dependant transcriptional activity (AID 720636; active = well fitted curve in the direction sought with a large enough effect in the repeat runs; an effect the other way counts as inactive or inconclusive;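 also: HepG2 cells with an ARE-driven luciferase reporter; % of control where 0% means no effect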)
Method in brief: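 Nrf2-dependent transcription is measured in ARE-luc HepG2 cells: compound is applied for 16 hr at 37 C after a 6 hr attachment period, and luciferase activity is quantified by luminescence using ONE-Glo.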

[9] = qHTS assay for small molecule antagonists of the retinoid-related orphan receptor gamma (ROR-gamma) signaling pathway - cell viability counter screen (AID 720652; active = well fitted curve in the direction sought with a large enough effect in the repeat runs; an effect the other way counts as inactive or inconclusive;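 also: CHO reporter cells with doxycycline-induced ROR-gamma expression; series mostly up to about 92 µM; compound exposure lasted 16 hr before ATP read; % is scaled to controls: 0 for no effect and ±100 for the full control effect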)
Method in brief: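 ATP-based viability readout in the ROR-gamma reporter CHO cells after 16 hr compound exposure under doxycycline induction.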

[10] = qHTS assay for small molecule agonists of the antioxidant response element (ARE) signaling pathway measured by Nrf2-dependant transcriptional activity - cell viability counter screen (AID 720653; active = well fitted curve in the direction sought with a large enough effect in the repeat runs; an effect the other way counts as inactive or inconclusive; also: % is scaled to controls: 0 for no effect and ±100 for the full control effect); conditions: ARE-bla HepG2 viability, CellTiter-Glo ATP luminescence, 16 h; max response: hits give low values
Method in brief: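 Cytotoxicity counter screen: intracellular ATP quantified by CellTiter-Glo luminescence in the same ARE-bla HepG2 plates, after 16 h compound exposure and a 2 h beta-lactamase substrate step.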

[11] = qHTS assay for cell viability of HEK293 cells (AID 743288); conditions: ATP luminescence (CellTiter-Glo), 18 h; max response: hits give low values; also: % is scaled to controls: 0 for no effect and ±100 for the full control effect; nearly all actives have a fitted effect of over 50% in size
Method in brief: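 Readout is luciferase-coupled ATP content (CellTiter-Glo luminescence, 30 min room temperature) as a measure of metabolically competent cells. Parental HEK293 cells were plated 5 h or more before compound addition, then treated 18 h at 37 C.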

[12] = qHTS assay for cell viability of the p53RE-bla HCT-116 cell line (AID 743292); also: % is scaled to controls: 0 for no effect and ±100 for the full control effect; nearly all actives have a fitted effect of over 55% in size
Method in brief: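 ATP-based luminescence, 16 h compound exposure at 37 C, p53RE-bla HCT-116 cells at 4,000/well.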

[13] = HepG2 viability counterscreen (readout 2: ATP content) against the NCATS DSHEA and TCM libraries (AID 1794840);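 also: HepG2 cells exposed to substances for about 24 h; 0% is about no effect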
Method in brief: (§1)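 Readout 1: cellular protease activity, GF-AFC substrate (25 uM final, 30 min, fluorescence 380/510 nm). Readout 2: ATP content by CellTiter-Glo luminescence after 30 min at RT. Both follow ~24 h exposure of HepG2 cells (1,000/well) to substances.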

[14] = HepG2 viability counterscreen (readout 1: protease activity) against the NCATS DSHEA and TCM libraries (AID 1794841);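 also: cells exposed to compounds for about 24 h before the protease read; 0% is about no effect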
Method in brief: as §1

[15] = molecular target: Cytochrome P450 3A4 (Homo sapiens) (UniProt P08684); assay: qHTS for inhibitors of CYP3A4 against the NCATS DSHEA and TCM libraries (AID 1919971);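 also: % is scaled to controls: 0 for no effect and ±100 for the full control effect; inhibition lowers luminescence from luciferin made by CYP3A4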
Cytochrome P450 3A4 (Homo sapiens), sequence (P08684 whole entry, looked up, canonical isoform): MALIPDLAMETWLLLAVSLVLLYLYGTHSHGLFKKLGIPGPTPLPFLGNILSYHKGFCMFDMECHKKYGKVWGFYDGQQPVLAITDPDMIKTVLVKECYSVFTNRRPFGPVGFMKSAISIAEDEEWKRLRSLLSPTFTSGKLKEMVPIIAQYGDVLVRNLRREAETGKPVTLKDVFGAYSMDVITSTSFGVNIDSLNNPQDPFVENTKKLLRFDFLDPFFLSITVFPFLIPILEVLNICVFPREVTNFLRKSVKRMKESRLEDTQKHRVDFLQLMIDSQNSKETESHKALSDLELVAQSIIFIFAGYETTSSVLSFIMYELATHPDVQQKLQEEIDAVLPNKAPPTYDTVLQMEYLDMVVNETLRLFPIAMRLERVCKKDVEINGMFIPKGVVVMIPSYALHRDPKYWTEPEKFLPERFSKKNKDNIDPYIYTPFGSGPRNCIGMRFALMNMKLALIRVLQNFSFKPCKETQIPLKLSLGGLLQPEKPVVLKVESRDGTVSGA
Method in brief: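 Isoform-specific enzyme and substrate levels; enzyme-free wells as background. Reaction: 1x NADPH regenerating system, 30-45 min, room temperature, shielded from light; luminescent detection reagent added, 30 min.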

[16] = molecular target: Cytochrome P450 2D6 (Homo sapiens) (UniProt P10635); assay: qHTS for inhibitors of CYP2D6 against the NCATS DSHEA and TCM libraries (AID 1919972); also: % is scaled to controls: 0 for no effect and ±100 for the full control effect
Cytochrome P450 2D6 (Homo sapiens), sequence (P10635 whole entry, looked up): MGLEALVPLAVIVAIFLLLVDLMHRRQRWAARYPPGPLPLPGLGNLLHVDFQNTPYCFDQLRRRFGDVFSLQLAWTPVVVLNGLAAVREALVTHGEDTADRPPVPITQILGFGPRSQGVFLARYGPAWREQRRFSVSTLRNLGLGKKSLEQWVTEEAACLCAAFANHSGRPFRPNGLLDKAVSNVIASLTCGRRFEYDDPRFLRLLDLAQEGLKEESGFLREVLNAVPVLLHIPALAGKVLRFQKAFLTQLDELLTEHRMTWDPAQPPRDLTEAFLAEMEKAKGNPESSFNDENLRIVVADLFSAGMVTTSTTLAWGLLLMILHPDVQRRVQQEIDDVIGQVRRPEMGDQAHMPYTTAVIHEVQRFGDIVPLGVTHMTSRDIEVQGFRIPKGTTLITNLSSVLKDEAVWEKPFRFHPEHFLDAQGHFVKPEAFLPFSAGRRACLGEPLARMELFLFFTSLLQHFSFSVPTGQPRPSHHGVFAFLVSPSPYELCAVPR
Method in brief: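 qHTS, concentration–response format with most substances from 19.5 nM. CYP2D6 + pro-luciferin substrate, 15 min with compound, then 1x NADPH regen, 30–45 min RT dark. Glo detection 30 min, luminescence. Quinidine control.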

[17] = KB-3-1 P-gp reporter qHTS against the NCATS DSHEA and TCM libraries (AID 1919975); also: 0% is about no effect
Method in brief: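 Cell viability by CellTiter-Glo luminescence following ~72 h compound exposure (concentration-response). Uses parental, non-P-gp-overexpressing KB-3-1 line, 500 cells/well in DMEM/10% FBS, attached ~4 h before dosing.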

[18] = qHTS Counterscreen for compound interference against the NCATS DSHEA and TCM libraries (AID 1919978); conditions: firefly luciferase detection reagent interference, luminescence;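 also: compounds preincubated with 1 µM D-luciferin or buffer before detection reagent; % of control where 0% means no effect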
Method in brief: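 With 1 uM D-luciferin or phosphate buffer only, compounds at final 19.5 nM–39.8 uM were incubated for 15 min at room temperature. Luciferase detection reagent was then added, and luminescence was measured after a further 30 min at room temperature.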

[19] = molecular target: Nuclear receptor subfamily 1 group I member 2 (Homo sapiens) (UniProt O75469); assay: Dual reporter qHTS for agonist of Pregnane X Receptor (hPXR) against the NCATS DSHEA and TCM libraries: Luminescence readout (AID 1920059); also: 0% is about no effect
Nuclear receptor subfamily 1 group I member 2 (Homo sapiens), sequence (O75469 whole entry, looked up): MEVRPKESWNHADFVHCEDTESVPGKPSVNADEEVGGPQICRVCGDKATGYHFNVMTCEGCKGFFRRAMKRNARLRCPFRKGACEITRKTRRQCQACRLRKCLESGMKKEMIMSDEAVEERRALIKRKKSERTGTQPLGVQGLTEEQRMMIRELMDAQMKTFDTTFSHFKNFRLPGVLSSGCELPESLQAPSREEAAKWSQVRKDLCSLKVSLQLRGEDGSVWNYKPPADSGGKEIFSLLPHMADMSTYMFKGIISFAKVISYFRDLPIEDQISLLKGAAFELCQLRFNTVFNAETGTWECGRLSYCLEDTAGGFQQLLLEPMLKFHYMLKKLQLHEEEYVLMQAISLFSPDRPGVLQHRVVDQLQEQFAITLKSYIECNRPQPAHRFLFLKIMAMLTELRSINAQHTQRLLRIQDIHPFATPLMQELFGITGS
Method in brief: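 Luminescent PXR reporter read (ONE-Glo) after a CellTiter-Fluor viability read, following 24 h, 37C treatment of HepG2 cells stably carrying hPXR-Luc.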

[20] = molecular target: Nuclear receptor subfamily 1 group I member 2 (Homo sapiens) (UniProt O75469); assay: Dual reporter qHTS for antagonist of Pregnane X Receptor (hPXR) against the NCATS DSHEA and TCM libraries: Luminescence Readout (AID 1920060);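 also: HepG2 cells carrying hPXR luciferase reporter stimulated with rifampicin at 2 µM; 0% is about no effect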
Method in brief: (§2)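 Antagonist mode: rifampicin 2 uM final co-added with compounds to hPXR-LucHepG2 cells for 24 h at 37C. Viability by CellTiter-Fluor, Ex/Em 405/540 nm, 1 h; reporter by ONE-Glo luminescence.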

[21] = Dual reporter qHTS for antagonist of Pregnane X Receptor (hPXR) against the NCATS DSHEA and TCM libraries: Fluorescence Readout (AID 1920061); also: 0% is about no effect
Method in brief: as §2

[22] = molecular target: Nuclear receptor subfamily 1 group I member 2 (Rattus norvegicus) (UniProt Q9R1A7); assay: qHTS assay for small molecule activators of the rat pregnane X receptor (rPXR) signaling pathway (AID 651751; call rule not given here; also: 0% is about no effect); conditions: rPXR reporter cells, luciferase (One-Glo), 24 h
Nuclear receptor subfamily 1 group I member 2 (Rattus norvegicus), sequence (Q9R1A7 whole entry, looked up): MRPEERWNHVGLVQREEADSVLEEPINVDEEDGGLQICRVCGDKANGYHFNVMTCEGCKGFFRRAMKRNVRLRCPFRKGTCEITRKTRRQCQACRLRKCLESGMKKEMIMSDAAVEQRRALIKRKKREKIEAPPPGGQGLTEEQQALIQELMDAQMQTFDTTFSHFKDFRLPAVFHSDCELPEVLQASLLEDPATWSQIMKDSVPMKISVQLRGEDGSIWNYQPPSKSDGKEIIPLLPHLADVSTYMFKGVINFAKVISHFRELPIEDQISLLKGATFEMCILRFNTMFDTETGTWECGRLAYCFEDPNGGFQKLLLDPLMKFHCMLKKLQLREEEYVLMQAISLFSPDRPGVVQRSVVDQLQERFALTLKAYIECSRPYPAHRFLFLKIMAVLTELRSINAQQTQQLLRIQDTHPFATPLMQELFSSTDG

CCCCCCCCCCCC(=O)O
inactive: Potency [1] | Potency [2] | Potency [3] | outcome [4] | activation [5] 0.903% and 1.44% | max response [6] 9.6% and 16.5% | Potency [7] | Potency [8] | Potency [9] | max response [10] 8.32% and -0.379% | max response [11] -8.75% and -7.33% | Potency [12] | outcome [13] | outcome [14] | Potency [15] | Potency [16] | outcome [17] | max response [18] 3.72% | Potency [19] | outcome [20] | outcome [21] | max response [22] -4.75% and -1.77%
